Drawing on PubChem BioAssay AID2129 (The Scripps Research Institute Molecular Screening Center, 2009), this text covers inhibition for 96 compounds.

In all, about 320,000 compounds went through this assay and about 2,200 (0.69%) were called active.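 How the source made its calls: active means inhibition above the mean of all tested compounds plus 3 SD, cutoff set per campaign (cut at about 30% in these data); inactive means the rest.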 Shown is part of a subset that was picked to be rich in actives.

Chain of Bcl-2-like protein 1 (Homo sapiens) (Q07817 whole entry, looked up): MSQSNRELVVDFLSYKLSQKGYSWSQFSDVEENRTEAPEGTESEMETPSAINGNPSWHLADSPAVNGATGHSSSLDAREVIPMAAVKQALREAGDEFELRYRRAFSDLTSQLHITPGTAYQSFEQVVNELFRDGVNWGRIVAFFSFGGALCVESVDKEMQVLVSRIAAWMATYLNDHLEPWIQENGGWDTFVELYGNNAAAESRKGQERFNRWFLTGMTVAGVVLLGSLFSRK

The test addresses Bcl-2-like protein 1 (Homo sapiens) (UniProt Q07817). Put plainly: inhibitors of human Bcl-xL, primary screen, biochemical, fluorescence polarization, HTS (AID 2129).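 Further: 0% = DMSO wells and 100% = unlabeled Bim-BH3 peptide competitor; inhibitors lower millipolarization by displacing the labeled peptide.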 Particulars: GST-Bcl-xL / FITC-Bim BH3 peptide fluorescence polarization; at 10.9 µM; active compounds read high. (In fluorescence polarisation assays a small probe gives low polarisation when free and higher when bound to something large.)
Usually inhibition stands for the change of the read-out against control, counted positive when it falls. Turning to `COc1ccccc1CNS(=O)(=O)c1ccc2c(c1)NC(=O)CS2`, the inhibition was -2.44% (inactive).

In the case of `O=C(C1=C(O)C(=O)N(c2ncccn2)C1c1cccs1)c1ccco1` (stereo unspecified), the inhibition is 94.5% (active).

As to `Cc1coc(C)c1C(=O)CC1(O)C(=O)N(C)c2ccc(Cl)cc21` (stereo unspecified), the inhibition is 3.68% (inactive).

With `O=[N+]([O-])c1c(NCCO)cc(Sc2nc3ccccc3s2)c2nonc12`, the inhibition was 38.8% (active).

Consider `Cc1cc(C)c[n+](-c2nc3ccccc3nc2[N-]S(=O)(=O)c2cccs2)c1`, for which the inhibition was 5.77% (inactive).

Regarding `CCCn1c(C(C)Nc2nc(-c3ccc(C)cc3)cs2)nc2cc(Cl)c(N3CCCCC3)cc21` (stereo unspecified), the inhibition is 4.98% (inactive).

As for `CNC(=O)c1cccc2nc3ccccc3nc12`, the inhibition was 8.33% (inactive).

As to `COc1ccc(CNC(=O)c2cc3c(=O)n4ccccc4nc3n(CC3CCCO3)c2=N)cc1` (stereo unspecified), the inhibition is 8.61% (inactive).

For `Cc1oc2c(C)c3oc(=O)c(CC(=O)N[C@@H](CC(C)C)C(=O)N[C@@H](Cc4ccccc4)C(=O)O)c(C)c3cc2c1C`, the inhibition was 10.3% (inactive).

Take `COc1ccccc1-n1cnc2cc(NS(=O)(=O)c3ccccc3)ccc21`: the inhibition is 2.73% (inactive).

For the compound `COc1ccc(-c2nc(CS(=O)CC(=O)NCc3ccccn3)c(C)o2)cc1` (stereo unspecified), the inhibition is 95.6% (active).

As to `O=C1Nc2ccccc2/C1=C/c1ccnc2ccccc12`, the inhibition was 2.91% (inactive).

With `CCSc1nc2sc3c(c2c(=O)[nH]1)CC(C)(C)OC3`, the inhibition was 4.34% (inactive).

`COc1ccc(-n2cnc3cc(NCc4ccco4)ccc32)cc1`: the inhibition is 6.77% (inactive).

Consider `O=c1c2cc(-c3ccccc3)sc2nc2n1N=C(c1cccs1)CS2`, for which the inhibition is 7.98% (inactive).

For the compound `CN1C(C)(C)CC(NC(=O)CCC(=O)NC2CC(C)(C)N(C)C(C)(C)C2)CC1(C)C`, the inhibition was 2.66% (inactive).

For the compound `C/C(Cl)=C\Cn1c(Nc2cccc(C)c2)nc2c1c(=O)n(C)c(=O)n2C`, the inhibition is 3.4% (inactive).

Turning to `Cc1c(Cl)cnc(NC(=O)COC(=O)c2ccc(S(=O)(=O)NCc3ccco3)cc2)c1Cl`, the inhibition was 35.9% (active).

As to `COc1ccccc1N1CC(C(=O)NCCN2C(=O)S/C(=C\c3cccnc3)C2=O)CC1=O` (stereo unspecified), the inhibition was 9.93% (inactive).

Consider `COc1ccc(CCNC(=O)CCCCCNC(=O)N2CCn3c2nc2ccccc23)cc1OC`, for which the inhibition was 1.04% (inactive).

On to `O=C(Cn1cc(C(F)(F)F)ccc1=O)N/N=C/c1ccc(Cl)cc1Cl`, for which the inhibition was 4.51% (inactive).

Take `O=C1COc2ccc(C(=O)CSc3ccc(Br)cc3)cc2N1`: the inhibition is 1.67% (inactive).

With `O=C(Nc1nnc(SCc2ccccc2Cl)s1)c1cccc([N+](=O)[O-])c1`, the inhibition is 9.99% (inactive).

Turning to `Cc1c(NC(=O)CSc2nnc(-c3cccnc3)n2N)c(=O)n(-c2ccccc2)n1C`, the inhibition was -1.43% (inactive).

Regarding `Cc1cc([N+](=O)[O-])ccc1NCc1cccc([N+](=O)[O-])c1`, the inhibition was 3.28% (inactive).

With `CN(C)c1ccc(Nc2c3c4c(cccc4n(C)c2=O)C(=O)c2ccccc2-3)cc1`, the inhibition is 54.3% (active).

For the compound `CCN(c1ccccc1)S(=O)(=O)c1ccc(OCC(=O)N2CCCC2)cc1`, the inhibition was 3.8% (inactive).

For `CCCCCCCNc1nc(Cl)nc(NCCO)n1`, the inhibition was 5.24% (inactive).

On to `O=c1[nH]n2c(-c3ccccc3)nc(O)c2c2ccccc12`, for which the inhibition is -0.91% (inactive).

As to `O=C(CCn1c(SCC(=O)c2ccccc2)nc2ccccc2c1=O)NCc1ccc(F)cc1`, the inhibition is 49.4% (active).

For `CCCC(C)c1nnc(NC(=O)C2CC(=O)N(c3ccc(OCC)cc3)C2)s1` (stereo unspecified), the inhibition was 7.2% (inactive).

For the compound `COc1cc(OC)cc(-c2c(-c3cccs3)c3cc(-c4ccc(OC)cc4F)ccc3n2C)c1`, the inhibition is -0.84% (inactive).

Turning to `CC1(OC(=O)C2CCCC2)C(=O)C=C2C=C(c3ccc(C#N)cc3)OC=C2C1=O` (stereo unspecified), the inhibition is 10.6% (inactive).

For `CCCCOP(=O)(c1ccc(N(C)C)cc1)C(O)c1cc(OC)ccc1OC` (stereo unspecified), the inhibition is 5.82% (inactive).

Regarding `CCOc1ccccc1Nc1ccc2nonc2c1[N+](=O)[O-]`, the inhibition was -3.2% (inactive).

Regarding `COc1c(O)ccc2c1CN1CCc3cc4c(cc3C1C2)OCO4` (stereo unspecified), the inhibition is 33.7% (active).

On to `COc1ccc2nc(N3CCCC(O)C3)c(C#N)cc2c1` (stereo unspecified), for which the inhibition was 32% (active).

With `CC(=O)Nc1ccc(NS(=O)(=O)c2cc(C)sc2C)cc1`, the inhibition is 1.44% (inactive).

Take `CC(C)c1ccc(C2C(C(=O)c3ccco3)=C(O)C(=O)N2CC2CCCO2)cc1` (stereo unspecified): the inhibition is 1.85% (inactive).

As for `Cc1cc2ccccc2n1CCC(=O)O`, the inhibition was 52.5% (active).

Consider `O=c1ccc2c(-c3ccccc3S(=O)(=O)O)c3ccc(O)c(O)c3oc-2c1O`, for which the inhibition was 92.5% (active).

For the compound `O=C(NCCc1ccccn1)c1cc(-c2ccc(Cl)cc2)nc2ccccc12`, the inhibition was -6.46% (inactive).

Consider `CCOc1nc(OCC)nc(-n2cc(-c3ccccc3)nn2)n1`, for which the inhibition was 6.35% (inactive).

`CCOC(=O)c1c(C)n(C)c2ccc(OC)c(NC(=O)CN3CCC4(CC3)OCCO4)c12`: the inhibition was -7.5% (inactive).

With `CCn1c(SCC(=O)NC2=NCCS2)nnc1C(C)NC(=O)c1ccccc1F` (stereo unspecified), the inhibition was -1.19% (inactive).

In the case of `CCCc1nc2scc(-c3ccc(C)cc3)c2c(=O)n1N`, the inhibition is 1.66% (inactive).

For the compound `CCOC(=O)c1oc2c(CN3CCN(CCO)CC3)c(O)c(CC)cc2c(=O)c1-c1nc2ccccc2s1`, the inhibition was 4.57% (inactive).

Turning to `Cc1ccc(CNS(=O)(=O)c2ccc3c(c2)N(C)CCO3)cc1`, the inhibition was 8.25% (inactive).

Take `O=S(=O)(c1ccc(SCc2ccccc2)nc1)N1CCCCCC1`: the inhibition is 5.07% (inactive).

`Nc1nc(NCC(=O)O)nc(N2CCCCCC2)c1[N+](=O)[O-]`: the inhibition is -0.96% (inactive).

Take `Cc1cc(NC(=O)C(C)SCC(=O)Nc2ccccc2N2CCCCC2)no1` (stereo unspecified): the inhibition was -2.56% (inactive).

For the compound `CN1CCN(S(=O)(=O)c2cccc(C(=O)O)c2)CC1`, the inhibition is 6.51% (inactive).

As to `COCCn1c(N)c(N(Cc2ccccc2)C(=O)C2CCCCC2)c(=O)[nH]c1=O`, the inhibition is -0.25% (inactive).

For the compound `Cc1c(C)c(C)c2[nH]c(=S)[nH]c2c1C`, the inhibition was -44% (inactive).

Turning to `Cc1ccnc(NC(=O)c2ccoc2C)c1`, the inhibition is 32.4% (active).

Consider `CCc1ccccc1NC(=O)NCCN1CCCCC1`, for which the inhibition was 5.44% (inactive).

Take `NNC(=O)c1oc2nc(-c3ccccc3)cc(-c3ccco3)c2c1N`: the inhibition is -35.7% (inactive).

`CC1(C)c2[nH]c3ccccc3c2C[C@H]2C(=O)N(N)CC(=O)N21`: the inhibition was 1.69% (inactive).

In the case of `CCCCC1=CC2=CC(=O)C(C)(OC(=O)CC)C(=O)C2=CN1CCCOC(C)C` (stereo unspecified), the inhibition is 25.5% (inactive).

Consider `Cc1nn2c(c1-c1ccccc1)N=C(c1ccco1)CC2c1ccccc1` (stereo unspecified), for which the inhibition was 3.95% (inactive).

For `COc1ccc2cc1Oc1ccc(cc1)C[C@H]1c3cc(c(OC)cc3CCN1C)Oc1c(O)c(OC)cc3c1[C@H](C2)N(C)CC3`, the inhibition was 6.82% (inactive).

`COc1ccc(CNc2nnnn2C)cc1`: the inhibition is -1.64% (inactive).

Take `CN(C(=O)COC(=O)c1cc(-c2ccco2)nc2ccccc12)C1CCS(=O)(=O)C1` (stereo unspecified): the inhibition is 38.9% (active).

In the case of `CCOC(=O)CNc1nc2ccccc2n2c(C)nnc12`, the inhibition is 4.27% (inactive).

Consider `N#Cc1c(N2CCCCC2)nc(N)c2c(N)nc(SCC(=O)O)cc12`, for which the inhibition is 34.7% (active).

`CCOc1ccc2nc(N3CCCN(C(=O)Nc4ccccc4C)CC3)c(C#N)cc2c1`: the inhibition was 46.6% (active).

For the compound `O=C(C1CCC1)N1CCc2cc(S(=O)(=O)NCc3cccnc3)ccc21`, the inhibition is 1.18% (inactive).

`COc1ccc(-c2nc(CS(=O)CC(=O)NCc3ccccc3)c(C)o2)cc1OC` (stereo unspecified): the inhibition was 4.97% (inactive).

With `Cn1sc(=O)c2cc(S(=O)(=O)NC3CC3)ccc21`, the inhibition was 2.2% (inactive).

`O=c1[nH]c(N2CCOCC2)nc2ccccc12`: the inhibition was 3.04% (inactive).

As for `COC(=O)CCCC1=CC2=CC(=O)C(C)(OC(=O)c3cccs3)C(=O)C2=CN1CC1CC1` (stereo unspecified), the inhibition was 13.4% (inactive).

Turning to `O=C(CCCn1c(SCC(=O)c2ccccc2)nc2ccccc2c1=O)NCC1CCCO1` (stereo unspecified), the inhibition is -3.16% (inactive).

In the case of `Cc1cccc(C)c1NC(=O)CN(C)C(=O)CCC(=O)c1ccccc1`, the inhibition was 7.72% (inactive).

For the compound `Oc1[nH]c2ccc(Br)cc2c1N=Nc1nn[nH]n1`, the inhibition is 1.22% (inactive).

Regarding `Cc1cc2occ(CC(=O)NNC(=O)c3ccccc3F)c2cc1C`, the inhibition was 0.46% (inactive).

Regarding `COc1ccc(C2C=C(c3ccc(Br)cc3)Nc3nc(NS(C)(=O)=O)nn32)cc1` (stereo unspecified), the inhibition is 164% (active).

On to `C/C(=N\NC(=O)c1ccoc1C)c1ccccc1O`, for which the inhibition was 4.04% (inactive).

In the case of `Cc1c(CN2CCCCC2)c(O)n(CCO)c(=O)c1C#N`, the inhibition was 21.4% (inactive).

Take `Cc1ccc(NC2CCCN(C(=O)CCC3(C)CC3)C2)cc1C` (stereo unspecified): the inhibition was 4.16% (inactive).

Consider `CCN(CC(=O)Nc1cccc(S(=O)(=O)N2CCCCC2)c1)Cc1ccccc1`, for which the inhibition was 1.24% (inactive).

As to `Cc1ccc(S(=O)(=O)NNC(=O)/C=C/c2cccc(F)c2)cc1`, the inhibition is 6.57% (inactive).

With `Cc1cc(N2C(=O)C(O)=C(C(=O)c3ccc(C)o3)C2c2ccc(OCc3ccccc3)cc2)no1` (stereo unspecified), the inhibition was 11.2% (inactive).

For `O=C(NCCCc1ccccc1)C(=O)c1c[nH]c2ccccc12`, the inhibition was 4.6% (inactive).

On to `O=C(O)c1ccc2c3c(cccc13)C(=O)N(OS(=O)(=O)c1ccccc1)C2=O`, for which the inhibition was -6.08% (inactive).

Turning to `Cc1cccn2c(=O)c3cc(C(=O)NCC4CCCO4)c(=N)n(Cc4ccc(F)cc4)c3nc12` (stereo unspecified), the inhibition was 0.48% (inactive).

As for `CC(=O)C[C@@H](O)CC(=O)[C@H]1OC(=O)CCCCCCc2ccccc21`, the inhibition was 0.52% (inactive).

Consider `CCN1C(=O)[C@@H]2[C@@H](c3ccc(-c4ccc(OC)cc4)c(OC)c3)N3CCC[C@@]3(C(=O)OC)[C@@H]2C1=O`, for which the inhibition is 4.65% (inactive).

`CN(C)NC(=O)C(NC(=O)c1ccc(N)cc1)C12CC3CC(CC(C3)C1)C2` (stereo unspecified): the inhibition was -0.78% (inactive).

In the case of `CC[C@]1(O)CC2CN(CCc3c([nH]c4ccccc34)[C@@](C(=O)OC)(c3cc4c(cc3OC)N(C=O)[C@H]3[C@@](O)(C(=O)OC)[C@H](OC(C)=O)[C@]5(CC)C=CCN6CC[C@]43[C@@H]65)C2)C1` (stereo partly specified), the inhibition is 15% (inactive).

Consider `CC(C)c1ccc(N2CC(C(=O)Nc3nccs3)CC2=O)cc1` (stereo unspecified), for which the inhibition is -0.59% (inactive).

In the case of `O=C(COc1cccc(Cl)c1)NCc1ccccc1`, the inhibition was 3.14% (inactive).

For `COc1ccc(-n2ncc3c2CC(C)(C)CC3NC(=O)CCc2c(C)nn(C)c2C)cc1` (stereo unspecified), the inhibition was 6.1% (inactive).

For `O=c1[nH]c(=O)c2nc3ccccc3nc2[nH]1`, the inhibition is 33.4% (active).

For the compound `O=C(NCc1ccccn1)c1ccc2nc(-c3ccco3)c(-c3ccco3)nc2c1`, the inhibition is 61.7% (active).

Consider `CCCOCC(O)CC(CC)C(=O)NNC(=S)Nc1ccccc1` (stereo unspecified), for which the inhibition is 2.96% (inactive).

In the case of `O=C(COC(=O)Cn1cnc2ccccc21)Nc1cccc2c1C(=O)c1ccccc1C2=O`, the inhibition is 137% (active).
